KKLEB tox – counter-screen for CF NF-kB inhibitors: cytotoxicity; activity change (cytotoxicity), % at 5 µM; hit rate 0.36% among 360,000; KKLEB CF airway cells viability, ATPlite luminescence, overnight; stronger effect = lower value; cells stimulated with P. aeruginosa culture filtrate;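 active = corrected activity change at or below -50% at 5 µM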
TWEAK-Fn14 inh – inhibitors of TWEAK-Fn14 interaction signaling; hit rate 2% among 360,000; TWEAK-stimulated Fn14 reporter cells, luciferase luminescence, 8 h; AID 1159606; inhibition, % at 10 µM; in the data active = inhibition above about 50%
CF NFkB inh – inhibitors of cystic fibrosis induced NF-kB; KKLEB NF-kB-GFP reporter, PAF-induced, GFP fluorescence overnight; inhibition, % at 5 µM; hit rate 0.86% among 360,000;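 active = at least 50% inhibition at 5 µM, scaled per plate between neutral and stimulator controls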;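 also: PAF is a Pseudomonas aeruginosa culture filtrate used as stimulus; plate controls were PAF-stimulated DMSO wells for no effect and unstimulated DMSO wells for full effect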
Peg3 promoter – reduces Peg3 promoter-driven luciferase expression in HeLa; HeLa PEG-Prom luciferase reporter, luminescence, overnight; inhibition, % at 20 µM; hit rate 1.7% among 360,000;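 active = inhibition of at least 50% at 20 µM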
TROY NFkB inh – inhibitors of TROY-dependent NF-kB signaling | Q293 LMP1-TROYcd NF-kB luciferase reporter, 4 h | inhibition, % at 10 µM | hit rate 0.98% among 360,000;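 active = compounds whose plate-normalised and pattern-corrected inhibition of the luciferase reporter signal at the single screening dose is 50% or more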
HIF-2a block – blocks HIF-2a reporter activity; inhibition, % at 18.8 µM; hit rate 0.72% among 360,000; AID 624352; 786-0 RCC cells HIF-2a reporter, luciferase luminescence, overnight;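 active = inhibition of the luminescence signal of 40% or more relative to plate controls, in a single-dose primary screen at 18.75 µM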
Numbers without * were called inactive; nt = no result given; ! = not active in a repeat. Compounds with a hit are over-represented: about 4% of the library has one in this group of screens.

SMILES	KKLEB tox	TWEAK-Fn14 inh	CF NFkB inh	Peg3 promoter	TROY NFkB inh	HIF-2a block
O=C(CCc1ccc(Oc2cc([N+](=O)[O-])cc([N+](=O)[O-])c2)cc1)Nc1cccc(Cl)c1	-5	59*	18	26	29	9
CC(C)OCCCNC(=O)CN1CCN(Cc2ccccc2Cl)C1=O	8	-8	-4	-27	-17	11
O=C(Nc1nnc(COc2ccc(Cl)cc2)s1)c1ccc([N+](=O)[O-])cc1	2	-28	3	1	0	13
O=C(c1ccco1)N1CCN(C(=O)c2cnn(-c3cccc(F)c3)c2C2CCNCC2)CC1	6	-5	-21	-11	0	1
CN(c1ccccc1)S(=O)(=O)c1cccc(NC(=O)c2ccc3ncsc3c2)c1	0	76*	1	57*	63*	9
CCC(C)[C@H](NC(=O)NC1CCN(Cc2ccccc2)CC1)C(=O)OC (some centres not stated)	-15	4	-4	9	-6	-8
OC(CON=C1c2ccccc2-c2ccccc21)CN1CCNCC1 (configuration not stated)	5	-19	-16	57*	-35	8
Oc1ccc(/C=N/Nc2ccnc3cc(Cl)ccc23)c(O)c1	21	-34	-47	28	-6	-227
O=C1c2[nH]nc(-c3ccccc3O)c2C(c2cccc(Cl)c2)N1Cc1ccco1 (configuration not stated)	-1	29	6	60*	24	31
CCSC1=C(C#N)C2(CCCCC2)C(C#N)C(=O)N1 (configuration not stated)	3	-70	9	54*	10	13
CN(C)CCC(=O)N1C/C(=C/c2ccccc2)C(=O)/C(=C\c2ccccc2)C1	-71*	103*	95*	109*	59*	92*
CC(=O)c1ccc(-n2c(CCC(=O)O)ccc2-c2cccs2)cc1	-3	61*	6	-158	57*	-87
COc1ccc(S(=O)(=O)NCCSCc2ccco2)cc1	9	72*	1	15	nt	19
COc1cccc(/C=N/Nc2ccc(S(=O)(=O)O)cc2)c1O	5	13	6	11	-16	18
CCc1cc2c(=O)nc3n(c2s1)Cc1ccccc1/C3=C(/O)c1ccccc1Cl	-9	35	-4	-108	-22	-98
O=C1NC(=S)SC1=Cc1ccccc1Cl	-1	-12	44	-79	13	-141
COc1ccc(CN2CCNC(=O)C2CC(=O)NC2CCOCC2)cc1C (configuration not stated)	-15	0	15	10	7	7
Cn1cnc(C(=O)NCc2ccc(CNC(=O)OC(C)(C)C)cc2)c1C(=O)NCc1ccc(CNC(=O)OC(C)(C)C)cc1	-12	58*	12	32	21	20
CCOC(=O)c1oc2ccc(Br)cc2c1CSc1nnc(C)s1	-18	6	-3	3	-3	7
CC(C)(C)NC(=O)C(c1ccccn1)N(C(=O)C1CSC(=O)C1)c1cccc(F)c1 (configuration not stated)	10	-5	-30	12	-11	6
COC(=O)c1ccccc1S(=O)(=O)C(C)(C)C	-2	-25	9	4	25	16
CCOc1cccc(C(=O)Nc2ccc3ccccc3c2)c1	-22	52*	0	-136	15	-76
OC(c1ccccc1)(c1nc(-c2cccc(F)c2)cs1)C(F)(F)F (configuration not stated)	5	24	16	11	-4	16
CCOC(=O)COc1ccc(Br)cc1/C=C/c1[nH]c(=O)[nH]c(=O)c1[N+](=O)[O-]	12	62*	13	-5	24	17
Cc1nccn1CC(O)Cn1c2ccccc2c2ccccc21 (configuration not stated)	0	84*	-1	4	nt	22
SMILES	KKLEB tox	TWEAK-Fn14 inh	CF NFkB inh	Peg3 promoter	TROY NFkB inh	HIF-2a block
COc1ccc(C(=O)c2ccccc2CN2C(=O)c3ccccc3C2=O)cc1	2	-8	14	-11	-15	-6
Cc1ccc([N+](=O)[O-])cc1N=Nc1c(-c2ccc([N+](=O)[O-])cc2)[nH]n(C(N)=S)c1=O	-44	81*	-27	48	64*	-29
CC[C@@H]1CCC[C@@H](O)[C@@H](C)C(=O)O[C@H](C)[C@@H](C)C/C=C(C)/C(OC)=C\C(=O)N(C)C([C@@H](C)CC)C(=O)N(C)[C@@H](C(C)C)C(=O)N(C)[C@@H](COC)C(=O)N2CCC[C@H]2C(=O)N(C)[C@@H](C(C)C)C(=O)N2CCC[C@H]2C(=O)O1 (some centres not stated)	3	77*	20	28	47	-38
COc1cccc2cc(C(=O)Nc3ccccc3C)/c(=N/O)oc12	-19	-16	13	-76	-53	-115
C=CCn1c(-c2ccc(OC)cc2)nc2ccccc21	4	57*	15	-141	nt	-156
Cc1ccc(S(=O)(=O)N[C@H](C(=O)OCC(=O)NC(=O)Nc2ccc3c(c2)OCCO3)C(C)C)cc1	4	19	1	-22	10	-7
CN1CCCN(c2ncnc3scc(-c4ccc(F)cc4)c23)CC1	14	0	-7	13	20	17
COc1ccc(-c2nsc3c(N4CCCCC4)ncnc23)cc1	-62*	102*	-26	49	80*	60*
Cc1ccccc1-n1nc(C(=O)c2cccs2)cc(-c2nc3ccccc3[nH]2)c1=N	-21	-14	18	26	-19	5
CCC(C)NCCOCCOc1ccc(F)cc1 (configuration not stated)	-3	5	-3	2	-6	2
CC(=O)N1c2ccc(S(=O)(=O)NCC3CCC(C(=O)Nc4cc(C)ccn4)CC3)cc2CC1C (configuration not stated)	-3	56*	26	88*	30	10
CN(CC(=O)NC1CCCCC1)S(=O)(=O)c1ccc(Cl)cc1	-2	-10	4	91*	-7	3
CC(C)CN(C(=O)CSc1nc(-c2ccccc2)cn1N)c1c(N)n(Cc2ccccc2)c(=O)[nH]c1=O	-1	43	11	-142	54*	-106
O=C(Nc1ccc2c(c1)OCCO2)NC1(C(F)(F)F)Oc2ccccc2O1	0	89*	14	-148	28	15
Brc1ccc2nc(-c3c[nH]c4ccccc34)cn2c1	-3	-10	-32	-378	-39	-341
CCN(CC)c1ccc(S(=O)(=O)N2CCOCC2)cc1NC(=O)c1cc(=O)c2ccccc2o1	-20	12	40	62*	5	-2
CCCCN(CC)CCNC(=O)c1cc2c(=O)n(C)c3ccccc3c2s1	-9	-34	-15	-5	-29	-11
O=C(Oc1ccc(NC2=C(Cl)C(=O)c3ccccc3C2=O)cc1)c1ccc([N+](=O)[O-])cc1	-15	21	20	99*	24	13
CN(C)CCn1c(COc2ccccc2)nc2ccccc21	0	4	1	13	-5	14
Cc1ccc(NC(=O)c2nc[nH]c2C(=O)NC2CCN(C(=O)OC(C)(C)C)CC2)cc1	-1	-5	5	19	2	3
CC(C)Cn1c(-c2ccc(F)cc2)n[nH]c1=S	-1	65*	8	2	nt	14
CCc1cccc(CC)c1NC(=O)C1CC(=O)N(c2ccc3c(c2)OCCO3)C1 (configuration not stated)	-8	69*	2	-12	22	18

Compound activity as filed in PubChem.
